Source: PubChem BioAssay (Tox21)
Inconclusive results are not listed. Calls of active or inactive are those of the source. Unless noted, calls follow the shape of the full dose curve.

How the values were obtained:
[1] = Nuclear factor erythroid 2-related factor 2/antioxidant responsive element (Nrf2/ARE) small molecule agonists: qHTS cell viability counter screen in human keratinocytes (AID 1919968; active = well fitted curve in the direction sought with a large enough effect in the repeat runs; an effect the other way counts as inactive or inconclusive; also: nearly all actives have a fitted effect of over 55% in size); conditions: KeratinoSens HaCaT ARE cells viability, CellTiter-Fluor, 24 h; series mostly up to 92.4 µM
In short: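 In human HaCaT keratinocytes stably expressing an ARE-driven luciferase, compound exposure lasted 23 h at 37 C under 5% CO2. Viable cells are quantified with a protease-based fluorogenic reagent (CellTiter-Fluor) read 1 h after addition.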

[2] = Nuclear factor erythroid 2-related factor 2/antioxidant responsive element (Nrf2/ARE) small molecule agonists: luciferase reporter gene qHTS assay in human keratinocytes (AID 1919969); conditions: KeratinoSens HaCaT ARE-luciferase, luminescence, 24 h; series mostly up to 92.4 µM; also: nearly all actives have a fitted effect of over 35% in size; also: potency is read from the fitted curve at half-maximal effect
[3] = target: Gonadotropin-releasing hormone receptor (Homo sapiens) (UniProt P30968); experiment: Human gonadotropin-releasing hormone receptor (GnRHR) small molecule agonists, calcium flux assay in GnRHR-HEK293 cells (AID 1920063); conditions: calcium flux fluorescence, agonist mode; series mostly up to 57.6 µM; also: nearly all actives have a fitted effect of over 35% in size
Chain of Gonadotropin-releasing hormone receptor (Homo sapiens) (P30968 whole entry, looked up): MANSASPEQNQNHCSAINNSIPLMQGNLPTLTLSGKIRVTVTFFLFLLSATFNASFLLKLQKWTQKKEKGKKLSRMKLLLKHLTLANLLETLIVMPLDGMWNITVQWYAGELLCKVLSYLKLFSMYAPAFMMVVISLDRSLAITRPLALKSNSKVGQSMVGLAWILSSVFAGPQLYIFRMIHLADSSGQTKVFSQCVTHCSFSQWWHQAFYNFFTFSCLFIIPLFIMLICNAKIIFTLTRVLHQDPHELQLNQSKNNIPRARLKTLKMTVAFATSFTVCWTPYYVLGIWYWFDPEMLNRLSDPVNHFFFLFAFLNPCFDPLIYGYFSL
In short: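 Intracellular calcium rise is the read-out: engineered human GnRHR HEK293 cells, dye-loaded, are exposed to DMSO-dissolved compounds and fluorescence at Ex/Em 480/540 is tracked for 3 min.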

[4] = target: KiSS-1 receptor (Homo sapiens) (UniProt Q969F8); experiment: Human kisspeptin (KISS1R) small molecule agonists, calcium flux assay in KISS1R-HEK293 cells (AID 1920064; active = well fitted curve in the direction sought with a large enough effect in the repeat runs; an effect the other way counts as inactive or inconclusive); conditions: KISS1R-HEK293, calcium flux fluorescence, agonist; series mostly up to 76.8 µM
Chain of KiSS-1 receptor (Homo sapiens) (Q969F8 whole entry, looked up): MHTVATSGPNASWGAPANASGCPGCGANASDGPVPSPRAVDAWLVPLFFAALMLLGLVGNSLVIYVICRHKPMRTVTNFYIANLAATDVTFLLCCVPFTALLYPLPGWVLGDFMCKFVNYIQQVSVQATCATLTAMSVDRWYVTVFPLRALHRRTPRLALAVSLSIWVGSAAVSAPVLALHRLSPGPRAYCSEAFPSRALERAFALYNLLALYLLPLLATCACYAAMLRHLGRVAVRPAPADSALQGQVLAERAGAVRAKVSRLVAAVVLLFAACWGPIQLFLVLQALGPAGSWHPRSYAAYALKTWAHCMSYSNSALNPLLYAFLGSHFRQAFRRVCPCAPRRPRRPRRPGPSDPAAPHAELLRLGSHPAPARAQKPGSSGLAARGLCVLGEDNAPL
In short: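 Concentration-response testing used 15 concentrations in triplicate on human KISS1R-expressing HEK293 cells. Calcium-dependent fluorescence (Ex/Em 480/540) was followed kinetically for 3 min after compound transfer.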

[5] = G protein-coupled receptor (GPCR) small molecule agonists, calcium flux assay: HEK293 wild type cell line counter screen (AID 1920065); conditions: HEK293 WT calcium flux, fluorescence, agonist mode; series mostly up to 57.6 µM
In short: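 Fluorescence intensity signals activation. After overnight (18 h) culture and a 1 h calcium dye load at 37 C, compounds are added by pin tool and the plate read at 480/540 nm for 3 min in 1 s steps.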

[6] = p53 small molecule agonists, cell-based qHTS assay with human liver microsomes (AID 1963577); conditions: HCT-116 p53RE-bla with human liver microsomes, ratio, 16 h; series mostly up to 66 µM
In short: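 Compounds act here after metabolic activation: human liver microsomes and NADPH, both at 0.5 mg/mL final, were co-added to p53RE-bla cells. Incubation ran 16 h at 37 C, followed by LiveBLAzer detection.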

[7] = p53 small molecule agonists, cell-based qHTS assay with human liver microsomes: qHTS cell viability counter screen (AID 1963579); conditions: p53RE-bla HCT-116 viability, ATP luminescence, 16 h, HLM; series mostly up to 66 µM; also: nearly all actives have a fitted effect of over 45% in size; also: potency is read from the fitted curve at half-maximal effect
In short: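 Cells carrying the p53 response-element beta-lactamase reporter are treated for 16 h at 37 C with test compounds in the presence of human liver microsomes and NADPH (both 0.5 mg/mL final); ATP-based CellTiter-Glo luminescence then reports viability.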

[8] = p53 small molecule agonists, cell-based qHTS assay with rat liver microsomes: qHTS cell viability counter screen (AID 1963580); conditions: p53RE-bla HCT-116 + rat microsomes, ATP viability, 16 h; series mostly up to 66 µM; also: nearly all actives have a fitted effect of over 45% in size
In short: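 Luminescent ATP readout (CellTiter-Glo, 30 min at room temperature) reports viability of p53RE-bla HCT-116 cells after 16 h at 37 C with test compounds under metabolic activation by rat liver microsomes and NADPH at 0.5 mg/mL final each.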

[9] = p53 small molecule agonists, cell-based qHTS assay (AID 1963582; active = well fitted activation curve with a large enough effect in the signal ratio in the repeat runs, not every such curve was filed as active; the % refers to the signal ratio); conditions: HCT-116 p53RE-bla reporter, beta-lactamase FRET ratio, 16 h; series mostly up to 66 µM
In short: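 After plating, p53RE-bla cells sat 5 h in the incubator; compounds or DMSO vehicle were pinned in; a 16 h incubation at 37 C followed; FRET substrate was added and, 2 h later at RT, fluorescence was measured.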

[10] = target: 5-hydroxytryptamine receptor 2A (Homo sapiens) (UniProt P28223); experiment: 5-hydroxytryptamine receptor 2A (HTR2A) small molecule antagonists, cell-based qHTS assay (AID 1963586); conditions: HTR2A-CHO cells, DOI-induced calcium flux, fluorescence; series mostly up to 61.5 µM; also: nearly all actives have a fitted effect of over 45% in size
Chain of 5-hydroxytryptamine receptor 2A (Homo sapiens) (P28223 whole entry, looked up): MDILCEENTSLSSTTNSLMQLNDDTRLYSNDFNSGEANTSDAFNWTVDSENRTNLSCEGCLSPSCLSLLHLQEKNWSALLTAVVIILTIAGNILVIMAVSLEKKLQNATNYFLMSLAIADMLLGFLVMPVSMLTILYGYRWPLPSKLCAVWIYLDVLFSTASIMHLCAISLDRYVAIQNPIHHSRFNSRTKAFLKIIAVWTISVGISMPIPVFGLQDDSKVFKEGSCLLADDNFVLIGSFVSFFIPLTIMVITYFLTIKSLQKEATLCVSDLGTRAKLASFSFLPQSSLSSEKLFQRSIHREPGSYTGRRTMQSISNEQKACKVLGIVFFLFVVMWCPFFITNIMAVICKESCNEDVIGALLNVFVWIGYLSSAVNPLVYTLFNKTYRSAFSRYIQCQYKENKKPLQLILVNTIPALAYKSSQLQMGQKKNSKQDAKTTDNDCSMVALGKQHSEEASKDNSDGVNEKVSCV
In short: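 CHO cells stably expressing human HTR2A were plated for 18 h at 37 C, then loaded with calcium dye for 1 h. Compounds were preincubated 5 min at room temperature before DOI (4 nM solution) was added. Kinetic fluorescence was read for 3 min.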

[11] = target: 5-hydroxytryptamine receptor 2A (Homo sapiens) (UniProt P28223); experiment: 5-hydroxytryptamine receptor 2A (HTR2A) small molecule agonists, cell-based qHTS assay (AID 1963587); conditions: HTR2A-CHO cells, calcium flux fluorescence, agonist mode; series mostly up to 76.8 µM; also: nearly all actives have a fitted effect of over 30% in size
In short: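 HTR2A-CHO cells, plated 18 h at 37 C/5% CO2, dye-loaded 1 h at 37 C; compounds in DMSO added by pin tool (agonist mode). Intracellular calcium flux read as kinetic fluorescence on FDSS over 2 min at 1 s intervals.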

[12] = target: Muscarinic acetylcholine receptor M1 (Homo sapiens) (UniProt P11229); experiment: Cholinergic receptor muscarinic 1 (CHRM1) small molecule antagonists, cell-based qHTS assay (AID 1963588); conditions: CHRM1-CHO antagonist mode, calcium flux fluorescence; series mostly up to 61.5 µM; also: nearly all actives have a fitted effect of over 40% in size
Chain of Muscarinic acetylcholine receptor M1 (Homo sapiens) (P11229 whole entry, looked up): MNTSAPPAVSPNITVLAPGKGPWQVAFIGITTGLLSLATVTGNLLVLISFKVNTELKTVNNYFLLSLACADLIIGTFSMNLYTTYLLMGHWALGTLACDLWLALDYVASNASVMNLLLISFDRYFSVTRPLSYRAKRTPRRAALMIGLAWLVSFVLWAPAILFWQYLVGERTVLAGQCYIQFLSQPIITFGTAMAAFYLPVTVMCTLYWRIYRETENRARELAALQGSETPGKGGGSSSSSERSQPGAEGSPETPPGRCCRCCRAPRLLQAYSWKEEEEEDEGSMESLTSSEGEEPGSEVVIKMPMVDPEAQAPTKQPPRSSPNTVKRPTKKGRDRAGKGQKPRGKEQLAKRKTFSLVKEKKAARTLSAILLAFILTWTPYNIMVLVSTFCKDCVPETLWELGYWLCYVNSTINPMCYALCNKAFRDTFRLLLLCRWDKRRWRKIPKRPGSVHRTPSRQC
In short: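 Compounds were tested at 15 concentrations in three independent runs. Dye-loaded CHRM1-CHO cells were exposed 5 min at room temperature before stimulation by acetylcholine added at 50nM. Intracellular calcium was read kinetically on FDSS for 3 min.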

[13] = target: Muscarinic acetylcholine receptor M1 (Homo sapiens) (UniProt P11229); experiment: Cholinergic receptor muscarinic 1 (CHRM1) small molecule agonists, cell-based qHTS assay (AID 1963589); conditions: CHRM1-CHO cells, agonist mode, calcium flux fluorescence; series mostly up to 76.8 µM; also: nearly all actives have a fitted effect of over 35% in size
In short: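 Fluorescent calcium dye reports M1 activation in stably transfected CHO cells. Compounds, 15 concentrations, added after 1 h dye loading at 37 C; kinetic reading at 1 sec intervals.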

[14] = cAMP Responsive Elements (CRE) small molecule agonists, cell-based qHTS assay (AID 1963590); conditions: CRE-bla HEK293T, beta-lactamase FRET ratio, 3 h; series mostly up to 92.4 µM
In short: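 Compound exposure lasted 3 h at 37 C/5% CO2 in CRE-bla HEK 293T cells grown in assay medium with 10% dialyzed FBS and 25 mM HEPES. Reporter signal came from LiveBLAzer B/G FRET substrate, 2 h, room temperature.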

[15] = cAMP Responsive Elements (CRE) small molecule antagonists, cell-based qHTS assay (AID 1963591; active = well fitted inhibition curve with a large enough effect in the signal ratio in the repeat runs, not every such curve was filed as active; the % refers to the signal ratio); conditions: CRE-bla HEK293T, beta-lactamase FRET ratio; series mostly up to 92.4 µM
In short: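 Stimulation used NKH477 at a final 0.25 uM for 3 h in compound-treated CRE-bla HEK293T cells, seeded 18 h beforehand. Reporter activity was measured with LiveBLAzer B/G FRET substrate after 2 h at room temperature.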

[16] = target: Beta-2 adrenergic receptor (Homo sapiens) (UniProt P07550); experiment: Adrenergic beta2 receptor (ADRB2) small molecule antagonists, cell-based qHTS assay (AID 1963592); conditions: CHO-ADRB2 cells, isoproterenol-stimulated cAMP HTRF ratio, 0.5 h; series mostly up to 92.4 µM; also: nearly all actives have a fitted effect of over 50% in size
Chain of Beta-2 adrenergic receptor (Homo sapiens) (P07550 whole entry, looked up): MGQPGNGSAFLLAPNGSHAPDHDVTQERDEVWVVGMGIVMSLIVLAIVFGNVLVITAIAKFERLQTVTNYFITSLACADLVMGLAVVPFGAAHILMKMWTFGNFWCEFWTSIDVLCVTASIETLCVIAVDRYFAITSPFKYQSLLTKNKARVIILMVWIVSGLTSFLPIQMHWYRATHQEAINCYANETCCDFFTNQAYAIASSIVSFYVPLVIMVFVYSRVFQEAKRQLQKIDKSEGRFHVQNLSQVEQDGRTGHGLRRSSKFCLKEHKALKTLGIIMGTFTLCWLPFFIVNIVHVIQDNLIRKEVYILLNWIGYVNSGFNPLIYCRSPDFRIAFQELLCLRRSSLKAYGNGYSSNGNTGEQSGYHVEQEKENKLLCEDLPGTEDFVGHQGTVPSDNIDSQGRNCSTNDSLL
In short: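 Assay format: CHO-ADRB2 cells, 18-20hr seeding at 37C/5% CO2, then compound plus 1nM isoproterenol agonist mix for 0.5hr RT. Homogeneous time-resolved fluorescence cAMP detection after 1hr, expressed as 665/615 nm ratio.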

[17] = target: D(2) dopamine receptor (Homo sapiens) (UniProt P14416); experiment: Dopamine D2 receptor (DRD2) small molecule agonists, cell-based qHTS assay (AID 1963594); conditions: HEK293-DRD2 cAMP HTRF, agonist mode, 30 min; series mostly up to 92.4 µM; also: nearly all actives have a fitted effect of over 35% in size
Chain of D(2) dopamine receptor (Homo sapiens) (P14416 whole entry, looked up): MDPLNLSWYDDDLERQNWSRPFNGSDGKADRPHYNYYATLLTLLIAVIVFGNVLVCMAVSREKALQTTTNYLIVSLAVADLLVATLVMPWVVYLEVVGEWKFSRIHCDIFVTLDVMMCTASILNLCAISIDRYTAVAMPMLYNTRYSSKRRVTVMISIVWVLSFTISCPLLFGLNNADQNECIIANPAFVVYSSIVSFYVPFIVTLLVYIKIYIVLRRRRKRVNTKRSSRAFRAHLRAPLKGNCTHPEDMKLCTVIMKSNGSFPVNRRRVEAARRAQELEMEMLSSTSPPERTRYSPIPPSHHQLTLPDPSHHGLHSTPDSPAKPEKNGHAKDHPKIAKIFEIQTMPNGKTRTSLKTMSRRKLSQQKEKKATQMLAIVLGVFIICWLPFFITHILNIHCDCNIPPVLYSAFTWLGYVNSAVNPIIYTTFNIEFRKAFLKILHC
In short: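 HEK293 cells stably expressing DRD2 were cultured 24 h at 37 C, then given Ro20-1724 (0.1 mM final) and compounds for 10 min at room temperature. NKH477 (200nM) was then added for 30 min. cAMP was read by HTRF.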

[18] = p53 small molecule agonists, cell-based qHTS assay: qHTS cell viability counter screen (AID 1963581); conditions: p53RE-bla HCT-116 viability, ATP luminescence, 16 h; series mostly up to 66 µM; also: nearly all actives have a fitted effect of over 45% in size
In short: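 Luminescence from CellTiter-Glo, reflecting ATP content, serves as the cytotoxicity measure; it is taken after the 2 h reporter substrate step in HCT-116 p53RE-bla cells dosed for 16 h at 37 C.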

[19] = target: D(2) dopamine receptor (Homo sapiens) (UniProt P14416); experiment: Dopamine D2 receptor (DRD2) small molecule antagonists, cell-based qHTS assay (AID 1963595; active = well fitted inhibition curve with a large enough effect in the signal ratio in the repeat runs, with a control signal flat; the % refers to the signal ratio); conditions: HEK293-DRD2 cAMP HTRF antagonist mode; series mostly up to 92.4 µM
In short: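 In this cell-based antagonist screen, compounds act for 10 min at room temperature before a 30 min challenge with 12 nM quinpirole and 200 nM NKH477. cAMP is quantified by HTRF competition in DRD2-HEK293 cells containing 0.1 mM Ro20-1724.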

Measured: Potency

CCC(=O)C(=O)CC
not listed: [18] | [19]
inactive: all other assays above

CN1CCN(C(c2ccccc2)c2ccccc2)CC1
not listed: [10] | [11] | [12] | [13]
inactive: all other assays above

O=C(c1ccccc1)c1cccc(O)c1
not listed: [8] | [11] | [15]
inactive: all other assays above

ClCCl
not listed: [8] | [12]
inactive: all other assays above

CCOC(=O)[C@H](C)O
not listed: [8] | [16] | [19]
inactive: all other assays above

C[C@@H]1C[C@H]2[C@@H]3CCC4=CC(=O)C=C[C@]4(C)[C@@]3(F)[C@@H](O)C[C@]2(C)[C@@]1(O)C(=O)COP(=O)(O)O
not listed: [10] | [11] | [12] | [13]
inactive: all other assays above

Cc1ccc(C=O)s1
active: [2] 68.6 µM | [7] 40.8 µM
not listed: [8] | [10]
inactive: all other assays above

O=Cc1ccccc1[N+](=O)[O-]
not listed: [8] | [9] | [13]
inactive: all other assays above
